# Data as given in paper PMC4336329 (PLoS ONE, 2015).
# The whole screen tested about 310,000 compounds, of which about 14,000 (4.5%) showed an effect of 50% or more. The effect is printed as a negative number. Many of the other results were omitted from the sample, so strong results are more common in it than they were.
# Target: human ether-à-go-go-related gene (hERG) potassium channel (human, UniProt Q12809)
# Experiment: primary screen, population patch clamp on CHO cells stably expressing hERG; higher = less effect of the substance
# 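Further: peak tail current of the secondary pulse compared with the same well before compound.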
# Chain of human ether-à-go-go-related gene (hERG) potassium channel (Q12809 whole entry, looked up): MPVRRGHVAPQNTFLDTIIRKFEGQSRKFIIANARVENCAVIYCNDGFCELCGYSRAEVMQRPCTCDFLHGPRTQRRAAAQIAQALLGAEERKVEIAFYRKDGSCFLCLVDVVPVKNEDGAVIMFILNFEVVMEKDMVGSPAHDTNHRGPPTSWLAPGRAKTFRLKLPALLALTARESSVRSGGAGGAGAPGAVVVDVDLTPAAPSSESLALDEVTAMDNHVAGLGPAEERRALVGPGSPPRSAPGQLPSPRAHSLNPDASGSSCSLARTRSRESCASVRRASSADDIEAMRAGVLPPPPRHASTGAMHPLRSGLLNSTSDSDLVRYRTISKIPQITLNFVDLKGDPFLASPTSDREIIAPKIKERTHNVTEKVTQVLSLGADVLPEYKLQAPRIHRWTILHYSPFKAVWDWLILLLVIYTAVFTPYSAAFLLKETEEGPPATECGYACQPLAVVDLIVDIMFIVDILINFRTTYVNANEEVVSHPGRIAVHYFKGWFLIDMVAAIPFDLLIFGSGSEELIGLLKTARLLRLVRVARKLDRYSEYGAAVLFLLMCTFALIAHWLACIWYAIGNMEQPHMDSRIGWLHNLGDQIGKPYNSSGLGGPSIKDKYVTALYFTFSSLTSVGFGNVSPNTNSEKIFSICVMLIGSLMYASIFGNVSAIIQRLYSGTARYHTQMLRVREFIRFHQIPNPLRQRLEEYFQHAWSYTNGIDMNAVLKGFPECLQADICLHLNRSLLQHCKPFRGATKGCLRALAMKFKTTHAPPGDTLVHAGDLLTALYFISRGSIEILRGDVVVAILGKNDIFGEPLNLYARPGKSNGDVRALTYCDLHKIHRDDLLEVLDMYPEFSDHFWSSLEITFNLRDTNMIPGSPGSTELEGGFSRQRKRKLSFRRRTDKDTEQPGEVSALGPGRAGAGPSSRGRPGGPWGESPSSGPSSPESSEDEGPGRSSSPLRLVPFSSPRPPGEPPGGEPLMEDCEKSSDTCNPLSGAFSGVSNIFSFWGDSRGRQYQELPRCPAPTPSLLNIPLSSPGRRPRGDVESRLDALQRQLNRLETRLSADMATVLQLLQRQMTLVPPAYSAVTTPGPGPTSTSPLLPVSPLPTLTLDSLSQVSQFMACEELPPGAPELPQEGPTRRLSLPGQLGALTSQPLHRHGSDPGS
row,SMILES,"hERG current change (%, negative = inhibition) at 10uM [%]"
1,COC(=O)c1cnc(SCc2ccc([N+](=O)[O-])cc2)n1C,-32
2,CCc1nn(CCCC(=O)NCc2ccco2)c(=O)c2cc3occc3n12,-14
3,COCCn1c(SCC(=O)/C=C2\N(C)c3ccccc3C2(C)C)nnc1-c1ccncc1,-37.4
4,CCCNc1c(NS(=O)(=O)c2ccc3c(c2)CCCC3)c(=O)oc2ccccc12,8.8
5,Cn1nccc1C(=O)Nc1ccc(OC(=O)c2ccnn2C)cc1,-6.68
6,COC(=O)c1[nH]c2ccc(C)cc2c1NC(=O)CCN1CCN(Cc2ccc3c(c2)OCO3)CC1,-66.1
7,Fc1ccc2c(c1)Sc1ccc(Cl)cc1CC2N1CCN(CCC2OCCO2)CC1 (stereo not drawn),-8.68
8,Cc1cc(N2CCCC2)nc(-c2ccccc2O)n1,-1.15
9,O=C1c2ccccc2C(=O)N1CCc1nc2ccccc2c(=O)n1Cc1ccco1,-61.8
10,CCOC(=O)C1(Cc2cccc(OC)c2)CCN(Cc2ccc3c(c2)OCCO3)CC1,-38
11,O=C(/C=C/c1ccc(F)cc1)NC(=S)Nc1ccccc1,4.35
12,CNc1nc(Sc2ccc(C)cc2)cc(C(F)(F)F)n1,15.5
13,CCOC(=O)N1CCN(C(=O)C2CCN(Cc3ccc(O)c(OCC)c3)CC2)CC1.O=C(O)C(=O)O,20.2
14,COc1ccc(C(=O)/C=C/Nc2cc(C)on2)c(OC)c1,-6.33
15,Cc1oc(-c2ccc(Cl)cc2)nc1CN1CCCC(C(=O)NC2CC2)C1 (stereo not drawn),-81.3
16,COCCNC(=O)CCc1nc2cccnc2n1Cc1ccc(OC)cc1,8.65
17,O=[N+]([O-])c1ccc(CS(=O)(=O)c2ccc(Cl)cc2)cc1,-9.81
18,O=C(CSC1CS(=O)(=O)c2cc([N+](=O)[O-])ccc21)NNC(=O)c1ccccc1 (stereo not drawn),-20.7
19,O=C(O)C(=O)O.O=C(c1ccccc1)c1ccc(OCC(O)CNCc2cccc(Cl)c2)cc1 (stereo not drawn),-60.3
20,CNC(=O)C(=O)NCCN1CCN(C(=O)c2ccc([N+](=O)[O-])cc2)CC1,-39.6
21,CCCCOC(=O)Cn1c(=N)n(CCN2CCOCC2)c2ccccc21.Cl,-36.3
22,Cc1ccc(C(=O)Nc2cc(C)c(OCC(=O)N3CCOCC3)c(C)c2)cc1,-11.3
23,O=C(c1ccc2c(=O)n(C3CCCC3)c(=S)[nH]c2c1)N1CCN(C2CCCCC2)CC1,6.5
24,COCC(C)OC(=O)c1c(N)n(Cc2ccco2)c2nc3ccccc3nc12 (stereo not drawn),-55.7

row,SMILES,"hERG current change (%, negative = inhibition) at 10uM [%]"
1,O=C(CSc1nc2ccccc2c(=O)n1CCCN1CCOCC1)c1c[nH]c2ccccc12,-54
2,COc1cc(CNCCNC(=O)c2nonc2N)ccc1OCc1ccc(Cl)cc1.Cl,-74.4
3,CCn1cc([N+](=O)[O-])c(C(=O)Nc2ccc3c(c2)OCCO3)n1,-9.69
4,CCN1CCN(C(CNS(=O)(=O)c2ccc(OC)c(C)c2)c2cccnc2)CC1 (stereo not drawn),-70.2
5,Cc1ccc(CS(=O)(=O)CCC(=O)NCCN2CCCCC2C)cc1 (stereo not drawn),-2.59
6,Cc1c2cnn(CC(=O)NCCCN3CC(C)CC(C)C3)c(=O)c2c(C)n1Cc1ccccc1Cl (stereo not drawn),-36.7
7,Cc1cc(C(=O)COC(=O)C2CCN(C(=O)c3ccc(Cl)cc3)CC2)c(C)n1CC1CCCO1 (stereo not drawn),-15.2
8,COc1cc(/C=C/C(=O)Nc2ccc(C)cc2)cc(OC)c1OC,-2.49
9,CCc1ccc(CN(C)CC(O)COc2cccc3ccccc23)cc1 (stereo not drawn),-25.2
10,CCc1ccc[n+](-c2[nH]c(=O)sc2/C=N/N=C(\N)[O-])c1,-10
11,Br.FC(F)Oc1ccc(-c2csc(NNC3=NCCCCC3)n2)cc1,-47.5
12,CC(=O)NC1CC2CCCC(C1)N2CC(=O)Nc1ccccc1 (stereo not drawn),4.65
13,CC[n+]1c(/C=C/c2ccc(OC)c(OC)c2)ccc2ccccc21.[I-],23.5
14,CCOC(=O)N1CCC(NC(=O)CS(=O)(=O)Cc2nc(-c3ccc(OC)cc3)oc2C)CC1,13.3
15,O=C(CSc1ncn[nH]1)Nc1cccc(S(=O)(=O)N2CCCCCC2)c1,-77.1
16,CCOc1ccc(Cl)cc1CNCCCSc1ncccn1,-37.3
17,O=C1CC(c2ccco2)Cc2nc(N3CCc4ccccc4C3)ncc21 (stereo not drawn),-20.7
18,Cc1ccc(-n2ncc(C(=O)Nc3ccc(Cl)cc3)c2C2CCNCC2)cc1C.Cl,-71.7
19,CCn1ncc(Br)c1C(=O)Nc1sc2c(c1C(=O)OC)CCC2,-40.8
20,CC(=O)Nc1cccc(C(=O)/C=C/c2ccc(F)cc2)c1,-31.1
21,Cc1c(C(=O)NC(C)CCc2ccccc2)cccc1[N+](=O)[O-] (stereo not drawn),-18.2
22,Cc1ccccc1NC(=O)C1CCC(=O)N1 (stereo not drawn),-0.504
23,CCn1cc(Br)c(C(=O)Nc2ccc(Cl)cc2Cl)n1,7.24
24,COc1cccc(OCCOCC(O)CN2CCN(Cc3ccc(Cl)cc3)CC2)c1.Cl (stereo not drawn),-72.3

row,SMILES,"hERG current change (%, negative = inhibition) at 10uM [%]"
1,O=C(CCN1C(=O)C2C3C=CC(C3)C2C1=O)N1CCN(c2ccc([N+](=O)[O-])cc2)CC1 (stereo not drawn),-81.2
2,CC(C)Cn1c(CN2CCN(C)C(CCO)C2)nc2ccccc21 (stereo not drawn),4.02
3,COc1ccc(CNC(=O)[C@H](Cc2ccccc2)NC(=O)C2CCN(C(=O)[C@H](C)N)CC2)cc1,-2.78
4,O=C(CN1CCN(S(=O)(=O)c2ccc(F)cc2)CC1)Nc1ccc(Cl)cn1,-62.7
5,CCCCNC(=O)CCc1nc2cccnc2n1Cc1ccc(OC)cc1,-18.1
6,O=C(Oc1ccc(Br)cc1)c1cccc(S(=O)(=O)N2CCOCC2)c1,-35.6
7,Cc1ccc(C)c(N2CCN(CC(=O)Nc3ccc4[nH]c(=O)[nH]c4c3)CC2)c1,-3.56
8,O=C(C1CCCN(S(=O)(=O)c2ccc(F)cc2)C1)N1CCCCC1 (stereo not drawn),6.09
9,CC(c1ccccc1)N1CC(C(=O)O)CC1=O (stereo not drawn),10.7
10,CC(Nc1ccc(F)cc1)=[N+](C)CCNS(=O)(=O)c1ccc(Cl)cc1.[I-],-68.4
11,Cl.OC(COCc1cccs1)CN1CCCCCC1 (stereo not drawn),-21.9
12,O=C(CCCCCNC(=O)N1CCn2c1nc1ccccc12)NCc1ccccc1Cl,-16.6
13,Cc1ccc(C(CNS(=O)(=O)c2ccc([N+](=O)[O-])cc2)N2CCN(C)CC2)cc1 (stereo not drawn),-66.8
14,Cc1ccccc1CN1CCN(Cc2ccc3cccc(F)c3n2)CC1CCO (stereo not drawn),-32.7
15,CCCCCCCCCCC[N+](C)(C)CC/C=C1/c2ccccc2Sc2ccc(Cl)cc21.[Br-],-32.8
16,CN1CCN(CCCNC(=O)c2ccc(Cn3c(=S)[nH]c4ccc(Br)cc4c3=O)cc2)CC1,17.4
17,COc1ccc(CCNC(=O)c2ccccc2C(=O)NCCc2ccc(OC)cc2)cc1,-12
18,O=P(O)(CCc1ccccn1)CN1CCOCC1,6.28
19,O=C(N/N=C/c1ccco1)c1ccc(OCc2ccccc2)cc1,10.9
20,COc1ccc(CSC(=N)N)cc1[N+](=O)[O-].Cl,-3.72
21,O=C(CSC1=Nc2ccccc2C2=NC(c3ccccc3)C(=O)N12)NC1CCCCC1 (stereo not drawn),-20.1
22,CCCc1c(O)nc(SCC(=O)NCc2ccco2)[nH]c1=O,27
23,COc1ccc(OCc2cc(C(=O)N3CCN(CC(=O)N(C)C)CC3)no2)c(Cl)c1,-13.4
24,COc1ccc(C(NC(=O)/C=C/c2ccco2)c2ccc(OC)cc2)cc1,-13.3

row,SMILES,"hERG current change (%, negative = inhibition) at 10uM [%]"
1,Cc1nc2sc(C(c3cccs3)N3CCN(Cc4ccccc4)CC3)c(O)n2n1 (stereo not drawn),-81.2
2,CC1(C)Cc2ccccc2-c2nnc(SCC(=O)Nc3nc4ccccc4s3)n21,-74.4
3,CCOc1cc2c(Cl)ncnc2c(OCC)c1OCC,23.3
4,CC(C)(C)NC(=O)[C@@H]1C[C@@H]2CCCC[C@@H]2CN1C[C@@H](O)[C@H](Cc1ccccc1)NC(=O)[C@H](CC(N)=O)NC(=O)c1ccc2ccccc2n1.CS(=O)(=O)O,-72.1
5,CCn1c(COc2ccc(=O)n(-c3ccccc3)n2)nnc1SC,2.39
6,CCCCCC[N+](C)(C)CC/C=C1/c2ccccc2Sc2ccc(Cl)cc21.[Br-],-75.2
7,CCOc1ncccc1C(=O)OCC(=O)c1cc(C)n(Cc2ccco2)c1C,-7.34
8,CCOC(=O)C1(Cc2ccc(Cl)cc2)CCN(C(=O)C2CCCO2)CC1 (stereo not drawn),-33.2
9,CCOc1ccccc1NC(=O)C(Sc1ccccc1)c1ccccc1 (stereo not drawn),9.32
10,Cc1ccc(-n2nc3c(=O)n(CCCC(=O)NCc4ccc(F)cc4)nc(C)c3c2C)cc1,-76.5
11,Cc1ccc2nc3c(c(N)c2c1)CCN3C.O=C(O)C(=O)O,-33.1
12,S=C(NCCCN1CCOCC1)Nc1ccc(-c2nc3ccccc3[nH]2)cc1,-11.7
13,Cc1c(NC(=O)C(C)OC(=O)c2cc(Cl)ccc2O)c(=O)n(-c2ccccc2)n1C (stereo not drawn),15.3
14,COc1cccc(C(=O)NCc2ccc3c(c2)OCO3)c1OC,16.3
15,O=C(Nc1ccc(-c2nnn(CC(=O)N3CCN(C(=O)c4ccco4)CC3)n2)cc1)c1ccccc1F,-53.2
16,Cc1nn(Cc2ccc(Cl)cc2)c2sc(C(=O)O)cc12,31.1
17,Cc1cc(C)c2cc(C(=O)N3CCC(C(=O)c4ccc(F)cc4)CC3)[nH]c2c1,2.63
18,O=[N+]([O-])c1ccc(N2CCN(S(=O)(=O)c3ccccc3)CC2)cc1,-46.9
19,Cc1cccc(/C=N/N2CCN(c3ccccc3)CC2)c1,-4.38
20,COc1ccc(CCNc2ccc(C(CC(N)=O)NC(=O)Cc3cccc4ccccc34)cc2[N+](=O)[O-])cc1 (stereo not drawn),4.29
21,CCOc1ccc(C(=O)Nc2cccc(C)n2)cc1,0.201
22,COc1ccc(N2C(=S)N(C(=O)c3ccccc3)C(=Nc3ccccc3)C2=Nc2ccccc2)cc1,-3.16
23,CCC(C)NC(=O)CSC1=Nc2ccccc2C2=NC(CC(=O)NCc3ccc(F)cc3)C(=O)N12 (stereo not drawn),-11.4
24,CCn1ccc(C(=O)NC2=NCCS2)n1,-3.73
